Unmarked numbers belong to inactive results.

The subject of the test is Vero E6 infected with SARS-CoV-2. Nature of the test: inhibition of SARS-CoV-2 cytopathic effect; higher = more antiviral protection, active = above 15. The note with it: 48 h.

For the compound `O=C1NCCNC1c1cccs1` (stereo not given) [tenilsetam], the “inhibition of SARS-CoV-2 cytopathic effect” value (shortened to “inhibition”) (1 nM) was 3.34%; the “inhibition” value (8.33 nM) was 0.52%; the “inhibition” value (100 nM) was -1.98%; the “inhibition” value (833.33 nM) was -2.12%; the “inhibition” value (10000 nM) was -1.68%.
In the same order, the values of `O=C1NN(C(=O)Nc2ccc(Br)cc2)[C@@H](c2ccccc2)[C@@H]1c1ccccc1` are 0.57%, 1.35%, -2.12%, -0.26% and -1.96%.
In the same order, the values of `CC(=O)OCC1=C(C(=O)O)N2C(=O)[C@@H](N)[C@H]2SC1` [7-aminocephalosporanic-acid] are -5.97%, -2.34%, -5.2%, -0.34% and 3.59%.
In the same order, the values of `COc1c(OCCCN2CCOCC2)ccc2c1N=C(NC(=O)c1cnc(N)nc1)N1CCN=C21` [copanlisib] are -2.48%, -1.99%, -3.58%, -5.18% and -12.2%.
As to `CO[C@@H](C)Cn1c(=O)n(C)c2cnc3ccc(-c4cncc(C(C)(C)O)c4)cc3c21`, the “inhibition” value is, setting by setting: (1 nM) 0.62%; (8.33 nM) 2.32%; (100 nM) -0.9%; (833.33 nM) -3.02%; (10000 nM) -17.6%.
In the same order, the values of `CN1CCN(c2ccc3[nH]c(-c4ccc5[nH]c(-c6ccc(O)cc6)nc5c4)nc3c2)CC1` [pibenzimol] are -0.58%, -1.08%, 1.05%, 2.62% and 4.07%.
In the same order, the values of `COc1cc(NS(=O)(=O)c2ccc(N)cc2)nc(OC)n1` [sulphadimethoxine] are -0.84%, -2.06%, 2.74%, -1.94% and -0.74%.
In the same order, the values of `CCCCCCCCN=c1ccn(CCCCCCCCCCn2ccc(=NCCCCCCCC)cc2)cc1` [octenidine] are 0.26%, 2.35%, 0%, -7.17% and -19.8%.
For `NC(=O)[C@@H]1CC[C@@H]2CN1C(=O)N2OS(=O)(=O)O` [avibactam], the “inhibition” value is -1.08% (1 nM); 0.92% (8.33 nM); -0.14% (100 nM); 0.95% (833.33 nM); 1.7% (10000 nM).
Turning to `O=C(O)[C@H](O)[C@@H](O)[C@H](O[C@@H]1O[C@H](CO)[C@H](O)[C@H](O)[C@H]1O)[C@H](O)CO` [maltobionic-acid], the “inhibition” value by setting is: (1 nM) -0.69%; (8.33 nM) -2.72%; (100 nM) -1.55%; (833.33 nM) -3.61%; (10000 nM) -1.2%.
In the same order, the values of `Nc1ncc(Cc2ccc(Br)cc2)s1` are -0.22%, 1.1%, 2.74%, 2.26% and 2.73%.
In the same order, the values of `CC(=O)c1cc([N+](=O)[O-])c(Sc2ccc(F)cc2F)s1` are -0.55%, 1.74%, 0.23%, -0.14% and 19.6% (active).
As to `Cc1c(F)cccc1NC(=O)Nc1ccc(Cl)c(S(=O)(=O)[C@H]2CCCNC2)c1O` [danirixin], the “inhibition” value (1 nM) was -0.94%; the “inhibition” value (8.33 nM) is -0.94%; the “inhibition” value (100 nM) is -0.32%; the “inhibition” value (833.33 nM) was -0.62%; the “inhibition” value (10000 nM) is 2.67%.
Regarding `C[C@@H](NC(=O)[C@@H](N)Cc1ccc(O)cc1)C(=O)NCC(=O)N(C)[C@@H](Cc1ccccc1)C(=O)N[C@H](CO)CC[S+](C)[O-]` (stereo not given in full), the “inhibition” value by setting is: (1 nM) -0.57%; (8.33 nM) -1.1%; (100 nM) -1.84%; (833.33 nM) -0.24%; (10000 nM) 0.65%.
Take `NCCNCCNCCN` [trientine]: the “inhibition” value reads like this: (1 nM) -0.43%; (8.33 nM) 2.23%; (100 nM) 1.04%; (833.33 nM) 2.74%; (10000 nM) -1.84%.
In the same order, the values of `CC(C)(C=O)Cc1cc(C(C)(C)C)c(O)c(C(C)(C)C)c1` are 3.54%, 2.95%, 2.75%, 2.01% and 1.01%.
In the same order, the values of `Oc1ccc([C@H]2COc3cc(O)ccc3C2)cc1` [equol] are -2.73%, -1.03%, -2.88%, 3.83% and 0.31%.
In the same order, the values of `C[C@]12C=CC(=O)C=C1CC[C@@H]1[C@@H]2[C@@H](O)C[C@@]2(C)[C@H]1CC[C@]2(O)C(=O)COC(=O)CCC(=O)O` [prednisolone-hemisuccinate] are -1.49%, 0.74%, 3.44%, 3.76% and 1.85%.

The values above are taken from the supplement of paper PMC13380429.
